Hits are enriched below; roughly 6.7% of the tested compounds scored in any of these assays.
Pf Dd2 inh: blocks growth of Plasmodium falciparum Dd2 parasites. actives 2.3% (n = 94,000). P. falciparum Dd2 growth, SYBR Green, 72 h; hits give low values. activity change, % at 10 µM; in the data active = activity change below about -80%; inconclusive = no clear call, values can overlap the other calls
C diff HTS: C. difficile growth inhibition | Clostridium difficile clinical isolate growth, OD600, 24 h; hits give low values | growth activity, negative = inhibition, % at 16 µg/mL (by protocol) | actives 0.25% (n = 86,000) | AID 1259249;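 active = mean growth activity at or below -80% and every replicate also at or below -80%; inconclusive = mean at or below -80% but some replicate above -80%; inactive = mean growth activity above -80%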;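 also: 0% = DMSO wells and -100% = levofloxacin 16 µg/mL wells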
T cruzi growth-1: blocks T. cruzi growth in NIH3T3 culture. T. cruzi beta-gal in NIH3T3, GalScreen luminescence, 90 h. inhibition, % at 8.34 µM. actives 5.9% (n = 77,000);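 active = mean inhibition above about 93%, with at least 55% of replicates each passing it, limit read from the data, passing the limit was not always enough; inconclusive = only one of those two conditions holds; inactive = neither condition holds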
T cruzi growth-2: Trypanosoma cruzi proliferation inhibition. shares compounds with T cruzi growth-1. T. cruzi beta-gal in NIH3T3, GalScreen luminescence, 90 h. inhibition, % at 8.35 µM. actives 72% (n = 5,600). AID 651739;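 active = mean replicate inhibition above about 95% and at least 55% of replicates individually reaching it, limit read from the data; inconclusive = only one of the two criteria is met; inactive = neither criterion is met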
T cruzi growth-3: inhibitors of T. cruzi proliferation. AID 651740. inhibition, % at 2.09 µM. shares compounds with T cruzi growth-1. T. cruzi beta-gal in NIH3T3, GalScreen luminescence, 90 h. actives 21% (n = 5,600);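 active = mean inhibition above about 95%, with at least 55% of replicates also reaching it, limit read from the data; inconclusive = meets just one of the two conditions; inactive = meets neither condition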;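 also: plate controls were neutral control median for no effect and positive control median for full effect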
NIH3T3 tox: NIH/3T3 (mouse) viability loss; AID 651742; shares compounds with T cruzi growth-1; actives 14% (n = 5,600); cytotoxicity (signal decrease), % at 8.35 µM; NIH/3T3 viability, CellTiter-Glo ATP luminescence, 90 h;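 active = mean signal decrease across replicates above about 35% based on untreated-well scatter, with enough replicates individually passing, limit read from the data; inconclusive = no rule stated though some were filed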;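 also: 0% = median of neutral control wells and 100% = median of positive control wells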
3T3 cytotox 2: cytotoxicity in mouse NIH/3T3 fibroblasts | shares compounds with T cruzi growth-1 | NIH/3T3 viability, CellTiter-Glo ATP luminescence, 90 h | inhibition, % at 24.9 µM | actives 56% (n = 5,600) | AID 651744;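 active = mean loss of cell viability signal at or above a set limit, and enough replicates individually reaching it; inconclusive = meets only the mean limit or only the replicate share; inactive = meets neither condition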;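 also: 0% = median of neutral control wells and 100% = median of positive control wells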
An asterisk follows results filed as active; ? = inconclusive; nt = not tested or not shown.

SMILES	Pf Dd2 inh	C diff HTS	T cruzi growth-1	T cruzi growth-2	T cruzi growth-3	NIH3T3 tox	3T3 cytotox 2
CCc1csc(N2[C@@H](C#N)[C@@H](c3ccc(-c4cccc(F)c4)cc3)[C@@H]2CO)n1	5.7	4.6	99.7*	?	76.3	45.3*	81.6*
C[C@@H]1CN([C@@H](C)CO)C(=O)c2cc(NC(=O)C3CCCCC3)ccc2O[C@@H](C)CCCCO[C@H]1CN(C)Cc1ccc(C(=O)O)cc1	17.6	-0.5	5.8	nt	nt	nt	nt
C[C@@H]1CN([C@@H](C)CO)C(=O)c2cccc(NC(=O)c3nc4ccccc4s3)c2O[C@@H]1CN(C)Cc1ccc(C(=O)O)cc1	-22.8	-4.1	40.5	nt	nt	nt	nt
CCNC(=O)C[C@H]1CC[C@H]2[C@@H](COc3ccc(NC(=O)Cc4cccs4)cc3C(=O)N2C)O1	15.8	7.6	-3.3	nt	nt	nt	nt
CC(C)NC(=O)N1CCCCN2[C@H](CO)[C@@H](c3ccc(C#C[C@@H](C)O)cc3)[C@H]2C1	19.0	0.9	46.9	nt	nt	nt	nt
C[C@H](CO)N1C[C@H](C)[C@H](CN(C)Cc2ccc(Cl)c(Cl)c2)Oc2c(NC(=O)Nc3ccc(C(F)(F)F)cc3)cccc2C1=O	-12.3	51.7	127.8*	104.7*	100.9*	7.0	98.4*
C[C@@H]1CN([C@@H](C)CO)C(=O)c2cccc(NC(=O)c3ccncc3)c2O[C@H]1CN(C)Cc1ccccc1	-15.4	-2.3	63.9	nt	nt	nt	nt
CC(C)C#Cc1ccc2c(c1)O[C@H](CN(C)C(=O)c1cccc(F)c1)[C@H](C)CN([C@@H](C)CO)S2(=O)=O	-55.7	7.1	118.3*	108.6*	92.3	27.9	78.1*
Cc1ccc(S(=O)(=O)Nc2ccc3c(c2)C(=O)N([C@H](C)CO)C[C@@H](C)[C@H](CN(C)Cc2ccc4c(c2)OCO4)OCCCC[C@@H](C)O3)cc1	-50.2	5.5	101.7*	108.5*	89.5	29.3	81.5*
CC(C)c1cn(CC[C@@H]2CC[C@H](NC(=O)C3CCC3)[C@H](CO)O2)nn1	-6.6	0.5	nt	nt	nt	nt	nt
COc1ccc(NC(=O)Nc2cccc3c2O[C@@H](CN(C)Cc2ccc(Cl)c(Cl)c2)[C@H](C)CN([C@H](C)CO)C3=O)cc1	-32.5	5.8	108.5*	105.5*	107.3*	-0.5	55.7*
Cc1noc(C)c1S(=O)(=O)Nc1ccc2c(c1)C(=O)N([C@@H](C)CO)C[C@@H](C)[C@H](CN(C)S(=O)(=O)c1c(C)noc1C)OCCCC[C@@H](C)O2	-25.4	2.2	11.5	nt	nt	nt	nt
C[C@@H]1CN([C@H](C)CO)S(=O)(=O)c2ccc(C#CC3CC3)cc2O[C@H]1CN(C)Cc1ccccn1	-28.3	-7.6	109.5*	76.2	-3.1	101.8*	76.1*
C[C@@H]1CN([C@H](C)CO)S(=O)(=O)c2ccc(C#C[C@@H](C)O)cc2O[C@H]1CN(C)Cc1ccncc1	-35.5	-0.5	104.3*	95.5*	35.8	15.2	14.3
COc1ccc(S(=O)(=O)N(C)C[C@@H]2Oc3cc(-c4ccccc4OC)ccc3S(=O)(=O)N([C@H](C)CO)C[C@H]2C)cc1	-87.3*	1.5	127.0*	102.2*	51.2	5.8	57.9*
C[C@H](CO)N1C[C@H](C)[C@@H](CN(C)Cc2ccc3c(c2)OCO3)Oc2ccc(NS(=O)(=O)c3cn(C)cn3)cc2CC1=O	6.2	9.0	-5.7	nt	nt	nt	nt
O=C(CN1CCOCC1)N1CCCCN2[C@H](CO)[C@H](c3ccc(-c4ccccc4F)cc3)[C@@H]2C1	21.8	-3.7	84.7	nt	nt	nt	nt
C[C@H]1CN([C@@H](C)CO)C(=O)c2cccc(NC(=O)C3CCOCC3)c2O[C@@H]1CN(C)Cc1ccc(-c2ccccc2)cc1	-35.8	37.3	53.6	nt	nt	nt	nt
CO[C@@H]1CN(C)C(=O)c2ccc(NC(=O)Nc3cccc(Cl)c3)cc2OC[C@H](C)NC[C@H]1C	-21.0	nt	-68.3	nt	nt	nt	nt
OC[C@H]1[C@@H](c2ccc(C3=CCCC3)cc2)[C@@H]2CN(CCC(F)(F)F)CCCCN12	-75.6	-1.2	33.6	nt	nt	nt	nt
O=C(C[C@H]1C[C@H]2c3cc(NC(=O)c4cccnc4)ccc3O[C@H]2[C@@H](CO)O1)NCc1cccnc1	14.8	nt	-4.2	nt	nt	nt	nt
C[C@H](CO)N1C[C@H](C)[C@@H](CN(C)S(=O)(=O)c2ccc(F)cc2)Oc2cc(C3=CCCCC3)ccc2S1(=O)=O	-69.4	12.8	114.0*	101.8*	98.9*	37.9*	64.3*
O=C(c1ccc(F)cc1)N1CCCCN2[C@H](C1)[C@@H](c1ccc(-c3ccc(F)cc3)cc1)[C@@H]2CO	2.2	31.2	97.7*	103.0*	51.5	42.5*	103.2*
O=C(CCN1CCCCC1)NCC[C@@H]1CC[C@H](NC(=O)C2CCOCC2)[C@@H](CO)O1	10.5	0.6	9.6	nt	nt	nt	nt
CN(C)C(=O)c1ccc(-c2ccc(C3[C@@H]4CN(S(=O)(=O)c5ccc(F)cc5)C[C@H]3N4)cc2)cc1 (stereo not given in full)	-20.9	-12.0	nt	nt	nt	nt	nt
SMILES	Pf Dd2 inh	C diff HTS	T cruzi growth-1	T cruzi growth-2	T cruzi growth-3	NIH3T3 tox	3T3 cytotox 2
CO[C@@H]1CN(C)C(=O)c2ccc(NC(=O)Nc3cccc(F)c3)cc2OC[C@@H](C)N(C(=O)Nc2c(C)noc2C)C[C@H]1C	-44.5	nt	nt	nt	nt	nt	nt
C[C@@H]1CCCCO[C@H](CN(C)Cc2ccncc2)[C@H](C)CN([C@@H](C)CO)C(=O)c2cc(NC(=O)C3CCCCC3)ccc2O1	-9.6	-4.8	89.6	nt	nt	nt	nt
Cc1noc(C)c1NC(=O)N(C)C[C@H]1Oc2c(NS(=O)(=O)c3ccccc3)cccc2C(=O)N([C@@H](C)CO)C[C@H]1C	-29.1	2.8	7.7	nt	nt	nt	nt
CCC(=O)N1[C@H](CO)[C@@H]2c3ccccc3N(C(=O)c3ccc4c(c3)OCO4)C[C@@H]21	-21.7	-2.7	7.1	nt	nt	nt	nt
CN(C)CC(=O)N1[C@H](CO)[C@H](c2ccc(C#CC3CCCC3)cc2)[C@@H]1C#N	-41.0	5.6	95.9*	101.5*	107.2*	12.3	8.7
COc1cccc(S(=O)(=O)N2C[C@@H]3N[C@H](C2)C3c2ccc(-c3ccccc3OC)cc2)c1 (stereo not given in full)	-34.2	11.2	nt	nt	nt	nt	nt
C[C@@H]1CCCCO[C@H](CN(C)C(=O)Nc2ccc3c(c2)OCO3)[C@H](C)CN([C@H](C)CO)C(=O)c2cc(NC(=O)CCCN(C)C)ccc2O1	-54.2	3.0	104.0*	6.4	1.5	-0.6	8.1
C[C@@H]1CN([C@@H](C)CO)S(=O)(=O)c2ccc(-c3ccc(C#N)cc3)cc2O[C@H]1CN(C)Cc1cccc(F)c1	-23.8	12.7	nt	nt	nt	nt	nt
COc1ccc(S(=O)(=O)N(C)C[C@H]2OCCCC[C@@H](C)Oc3ccc(NC(=O)C4CCCCC4)cc3C(=O)N([C@H](C)CO)C[C@@H]2C)cc1	-44.0	2.0	36.7	nt	nt	nt	nt
OC[C@@H]1[C@@H](c2ccc(-c3ccc(F)cc3)cc2)[C@H]2CN(Cc3cccnc3)CCCCN12	-44.8	-2.0	112.9*	53.2	19.6	28.3	102.3*

Screening data from PubChem.
